The list is not random: actives were taken first. Their share in the collection is about 19%.
HT1080-NT tox – qHTS for induction of synthetic lethality in tumor cells producing 2HG: qHTS for the HT-1080-NT fibrosarcoma cell line | HT-1080-NT fibrosarcoma viability, CellTiter-Glo ATP luminescence, 48 h | Potency, µM (highest dose often 46.1 µM), without a hit: at the top dose activity, negative = less viability, actives largely listed as cytotoxic | 1.6% of 360,000 active;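 further: NT is the 2HG producing partner of a matched IDH1 knockdown line; potency means the concentration at half of the fitted maximal effect; 0% = DMSO-treated cells and -100% = media-only wells without cells; nearly all actives have a fitted effect of over 55% in size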
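Luminescent CellTiter-Glo readout after 48 hours of compound exposure at 37 degrees C defined viability of HT-1080-NT cells. Activity was normalized to DMSO wells and cell-free media wells; concentration-response curves were fitted and assigned curve classes.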
ELG1 DNA repair – qHTS screen for small molecules that inhibit ELG1-dependent DNA repair in human embryonic kidney (HEK293T) cells expressing luciferase-tagged ELG1; HEK293T ELG1-luciferase reporter, luminescence, 16 h; DNA damage induced by 5-fluorouridine; Potency, µM (series often up to 46.1 µM), for the others: top-dose activity change, negative = inhibition, actives largely listed as inhibitors; 2.3% of 330,000 active; AID 504467, 2011; further: potency means the concentration at half of the fitted maximal effect; nearly all actives have a fitted effect of over 55% in size
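Cells (2,000 per well) received 5-fluorouridine plus test compound or DMSO and were incubated 16 hr at 37 °C, 5% CO2. Luciferase activity was read by luminescence 30 min after ONE-Glo addition; signal suppression marked inhibition of damage-induced ELG1 function.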
TDP1 cell noCPT – qHTS for Inhibitors of human tyrosyl-DNA phosphodiesterase 1 (TDP1): qHTS in cells in absence of CPT | DT40 Tdp1-/- hTDP1 cells, no CPT, ATP luminescence, 48 h | Potency, µM (highest dose often 46.2 µM), inactives show at the highest dose activity change, negative = growth inhibition, most hits filed as inhibitors | 15% of 420,000 active | AID 686978, 2013; further: potency means the concentration at half of the fitted maximal effect; nearly all actives have a fitted effect of over 55% in size
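No-CPT arm: Tdp1-/-;hTDP1 DT40 cells (400/well) plus compounds, incubated ≥48 hr at 37 °C. Readout CellTiter-Glo luminescence.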
IL1B secr inh – qHTS for Inhibitors of Inflammasome Signaling: IL-1-beta AlphaLISA Primary Screen. AID 743279, 2014. 4.7% of 360,000 active. activity change, % at 57.5 µM. THP-1 LPS/ATP IL-1B secretion, AlphaLISA, 16 h; active compounds read low; in the data active means activity change below about -50%; inconclusive means mostly about -30% to -49%
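Secreted IL-1B measured by AlphaLISA bead assay after 16 h compound exposure of THP-1 cells; compounds (final up to 57.5 uM) added 1 h before LPS (250 ng/mL) and ATP (1.25 mM) stimulation; lower signal means less secretion.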
DT40 TDP1 CPT – qHTS for Inhibitors of human tyrosyl-DNA phosphodiesterase 1 (TDP1): qHTS in cells in presence of CPT | chicken DT40 Tdp1-/-;hTDP1 cells + 20 nM CPT, ATP luminescence, 48 h | Potency, µM (titrated, usually from 46.2 µM), for the others: top-dose activity change, negative = growth inhibition, most hits filed as inhibitors | 12% of 420,000 active; further: potency means the concentration at half of the fitted maximal effect; nearly all actives have a fitted effect of over 55% in size
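Cell growth measured by CellTiter-Glo luminescence after a minimum 48 h, 37 C compound exposure with 20 nM CPT in Tdp1-knockout DT40 cells stably expressing hTDP1, seeded 400/well; qHTS titration format.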
HT1080 IDH1KD tx – qHTS for induction of synthetic lethality in tumor cells producing 2HG: qHTS for the HT-1080-IDH1KD cell line | HT-1080 IDH1 knockdown viability, ATP luminescence, 48 h | Potency, µM (top dose mostly 46.1 µM), for inactives: at the top dose activity, negative = toxicity, usual class: cytotoxic | 2% of 360,000 active;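 further: potency means the concentration at half of the fitted maximal effect; 0% = DMSO wells and -100% = cell-free medium wells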
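Viability of IDH1-knockdown HT-1080 fibrosarcoma cells was assessed by CellTiter-Glo after 48 h at 37 °C with titrated compound; concentration-effect curves were classified by fit quality and response size.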
* marks the source's active call; other numbers are inactive results; ? = inconclusive; · = no result shown; [ ] = dose if it differs, or a comment. Unless noted, the call rests on the fitted dose curve; in most records, active means well fitted curve in the direction sought with a large enough effect; inconclusive means small, poorly fitted or top-dose-only effect, or another doubt; inactive means no such curve, though single readings can be large; an effect the other way counts as inactive or inconclusive. Unless noted, on the % scale 0 is the no-effect control and ±100 the full control effect.

SMILES | HT1080-NT tox | ELG1 DNA repair | TDP1 cell noCPT | IL1B secr inh | DT40 TDP1 CPT | HT1080 IDH1KD tx
Cc1ccc(S(=O)(=O)N2CC(O)CC2C(=O)OCC(=O)Nc2ccc([N+](=O)[O-])cc2C(F)(F)F)cc1C (stereo not given) | 0.2% | 11.2% | -28.3% | 8.4 | ? | 21.0%
CC(=O)Nc1nonc1-c1nnc(SCC(=O)Nc2cc(C)cc(C)c2)n1C | · | · | ? | · | -23.8% | ·
CCOc1cc(C(N)=O)cc(Cl)c1OCC | -6.8% | -19.7% | 23.1µM* | -1.6 | ? | -11.0%
CN1OC[C@@H]2CN(C(=O)C(C)(C)C)[C@H](c3ccc(-c4cc5ccccc5o4)cc3)C[C@@H]21 | 3.1% | · | 20.6µM* | 0.2 | ? | 6.1%
C=C(C)CSc1cc(C)c(C#N)c2nc3ccccc3n12 | -7.7% | ? | 9.2µM* | -20.6 | 20.6µM* | -5.4%
Cn1c(SCc2cccc(Br)c2)nc2c1c(=O)[nH]c(=O)n2C | 1.4% | -4.2% | -29.1% | 28.4 | ? | 3.0%
Cc1ccccc1NC(=O)c1cccc(NC(=O)c2c(C(=O)O)cccc2[N+](=O)[O-])c1 | ? | · | -9.7% | -10.4 | 13.5% | 21.0%
O=C1/C(=C/c2cccc(Br)c2)SC(=S)N1/N=C/c1cc([N+](=O)[O-])ccc1O | 3.1% | -9.1% | ? | -12.5 | 23.1µM* | -1.7%
N/C(=N\OC(=O)/C=C/c1ccccc1)c1ccncc1 | 6.4% | ? | 8.5% | -50.2* | -17.9% | 3.6%
COc1ccccc1OCCNC(=O)Cc1ccc(S(=O)(=O)N2CCOCC2)s1 | -2.9% | 7.0% | -2.8% | -4.3 | 8.5% | 1.2%
COc1ccccc1CNC(=O)C1CCCN(c2nnc(-n3c(C)ccc3C)s2)C1 (stereo not given) | · | · | ? | · | 16.4µM* | ·
Cc1ccc(C)c(S(=O)(=O)NCc2ccc(C(=O)N3CCCCC3C)cc2)c1 (stereo not given) | -7.6%[9.24 µM] | ? | 23.1µM* | -9.6 | ? | -1.3%
O=C(NC12CC3CC(CC(C3)C1)C2)c1ccc([N+](=O)[O-])o1 | ? | -15.0% | 23.1µM* | -62.5* | 23.1µM* | ?
O=C(NC1CCCC1)C(c1ccccc1)N(Cc1ccco1)C(=O)Cc1cccs1 (stereo not given) | 2.1% | ? | ? | -12.9 | ? | 1.8%
COc1ccc(CCNC(=O)CNS(=O)(=O)c2cccs2)cc1OC | 2.4% | 3.4% | -0.6% | 6.6 | -6.5% | 4.6%
COc1cccc(CC(=O)N[C@@H](CCSC)c2nc3ccccc3[nH]2)c1 | 4.6% | -0.2% | ? | -10.0 | ? | 0.6%
O=C(NC1CC1)C1=C[C@H](c2ccc(Br)cc2)C[C@H](OCc2ccc(CO)cc2)O1 | -17.7% | -6.8% | 14.6µM* | -25.8 | 23.1µM* | -21.1%
CCc1nn(CC(=O)NC2CC2)c(=O)c2cc3ccccc3n12 | · | · | -27.3% | · | 3.3% | ·
Cn1c2ccccc2c2cnn(CC(=O)Nc3ccccc3C(F)(F)F)c(=O)c21 | · | · | -8.6% | · | -3.0% | ·
Cc1ccc(S(=O)(=O)N(CC(=O)Nc2ccccc2C(=O)O)c2ccc(Cl)cc2)cc1 | -0.2% | 7.6% | -5.6% | 0.0 | -2.6% | -3.0%
Cc1cc(Br)ccc1NC(=O)COC(=O)c1ccccc1OCC(=O)N(C)C | · | · | -10.8% | · | 7.2% | ·
CC(=O)c1ccc(OCc2cc(C(=O)NC3CCCCC3)no2)cc1 | -5.3% | -8.8% | -0.3% | -15.2 | -19.1% | 19.4%
C/C(=N\N=C(N)N)c1cccc([N+](=O)[O-])c1 | -0.1% | 4.5% | 13µM* | -6.4 | ? | -2.6%
O=C(C(=O)N1CCC(c2ccccc2)CC1)c1ccc(F)c(F)c1 | -7.8% | · | ? | 5.2 | ? | -14.5%
O=C(OCn1ncc(Br)c(Br)c1=O)c1ccccc1Cl | 8.2µM* | ? | 1.46µM* | -99.7* | 1.16µM* | 6.51µM*
SMILES | HT1080-NT tox | ELG1 DNA repair | TDP1 cell noCPT | IL1B secr inh | DT40 TDP1 CPT | HT1080 IDH1KD tx
N#Cc1cn(-c2ccccc2)nc1C(=O)c1ccccc1 | -14.6% | 2.9% | 11.6µM* | -3.1 | ? | -11.5%
CCOC(=O)c1c(NC(=O)/C=C/C(=O)O)sc(C)c1-c1ccc(C)c(C)c1 | ? | -8.5% | ? | -94.6* | ? | ?
COc1cc2c(cc1OC)-c1cc3ccc(OC)c(OC)c3c[n+]1CC2 | 24.6% | -0.9% | 5.17µM* | 20.5 | 5.17µM* | 14.1%
CC(=O)Nc1cc(-c2ccc(N)nc2)cn2c(-c3cccc(C(F)(F)F)c3)cnc12 | ? | · | 14.6µM* | 0.0 | ? | ?
CC1(C(=O)NS(=O)(=O)C2CC2)CCCN(C(=O)c2cccc(C(F)(F)F)c2)C1 (stereo not given) | 20.7% | · | 4.11µM* | 39.6 | ? | 7.6%
COc1cc2ccccc2cc1C(=O)Nc1nnc(-c2ccncc2)o1 | -1.6% | -13.3% | -20.9% | -0.6 | -9.8% | 12.5%
CC(NC(=O)c1ccc([N+](=O)[O-])cc1Cl)C1CC2CCC1C2 (stereo not given) | -6.3% | 16.9% | ? | -23.0 | ? | -10.3%
Cc1cccc(N2CCN(c3ncnc4c3nc3n4CCCCC3)CC2C)c1 (stereo not given) | · | · | 9.2µM* | · | 7.31µM* | ·
COc1ccccc1N1CCN(S(=O)(=O)c2c(C)sc3ncn(CC(=O)Nc4ccc(C)cc4Br)c(=O)c23)CC1 | · | · | -4.6% | · | -0.9% | ·
N#C/C(=C(/O)c1ccc([N+](=O)[O-])o1)c1nc2ccccc2[nH]1 | 23.9% | ? | 18.4µM* | 0.0 | 11.6µM* | -0.9%
O=C(NNC(=O)C1CC(=O)N(Cc2ccccc2)C1)c1ccc(Br)cc1 (stereo not given) | 22.2% | 1.7% | 2.8% | -2.3 | 3.3% | 3.1%
CC(C)OCCCn1c(SCc2cccc(Br)c2)nc2c(sc3ccccc32)c1=O | · | · | -1.7% | · | 13.1% | ·
COc1ccccc1-c1nnc(NC(=O)c2ccccc2F)o1 | 0.9% | 13.5% | ? | 3.9 | ? | -18.6%
O=C(CCCCn1c(=O)c2ccccc2n(Cc2cccc(Cl)c2)c1=O)NCc1ccc2c(c1)OCO2 | · | · | 11.6µM* | · | ? | ·
COc1ccc(-c2cnc3c(NC(C)=O)cc(-c4cccc(C(=O)NCCO)c4)cn23)cc1OC | -17.8% | · | 20.6µM* | -54.6* | 20.6µM* | -17.5%
COc1ccc(C(=O)NC2CCN(CC(=O)NCc3cccc(OC)c3)CC2)cc1 | 1.3% | 5.9% | -10.4% | -8.5 | -13.1% | 16.7%
Cc1ccccc1OCC(=O)NNC(=O)Nc1ccc(Cl)cc1 | 6.51µM* | 3.1% | 4.61µM* | 59.2 | 5.8µM* | 4.61µM*
